According to PubChem BioAssay AID463173 (ICCB-Longwood Screening Facility, Harvard Medical School, 2010):
Out of some 52,000 compounds screened, about 4,300 (8.3%) were called active. The list comes from a sample in which actives are over-represented; it also holds similar structures and randomly drawn compounds. Unmarked numbers belong to inactive results. No stated cut-off is given here; in the data, active means survival mostly below about 52% (no sharp cut-off); inactive means mostly above about 56%.

Test system: DeltatarO mutant
Test: growth inhibition of S. aureus wild type versus tarO mutant, primary screen, teichoic acid synthesis inhibitors, RN4220, OD600 (AID 463173)
Conditions: OD600, 18 h, hits give low values, screened at 18.75 µg/mL (by protocol)

In order of falling survival:
1. CCOC(=O)c1sc(NC(=O)C(C)Sc2nc(-c3ccccc3)cc(C(F)(F)F)n2)c(C(=O)OC)c1C (configuration not stated)  159%
2. Cc1cccc(-c2nc3c(cnn3-c3ccccc3)c(=O)n2-c2ccc(Br)cc2)c1  139%
3. COC(=O)c1ccc(C(=O)OC)c(NC(=O)c2ccc(-c3ccccc3)s2)c1  126%
4. CC(=O)Nc1ccc(NC(=O)C(c2ccccc2)N2Cc3ccccc3C2=O)cc1 (configuration not stated)  119%
5. COc1ccc(CCNC(=O)CCCCn2c(=O)c3ccccc3n(CC(=O)Nc3c(C)cccc3C)c2=O)cc1OC  115%
6. CC(=O)N1c2ccc(S(=O)(=O)NCC3CCC(C(=O)Nc4ccccc4C)CC3)cc2CC1C (configuration not stated)  104%
7. CCCCc1nn2c(C)c(-c3ccc(OCC)cc3)nc2s1  103%
8. O=C(Nc1ccc(F)c(F)c1)C(c1ccccc1)N1Cc2ccccc2C1=O (configuration not stated)  102%
9. CC(C)NC(=O)C(c1ccccc1)N1Cc2ccccc2C1=O (configuration not stated)  101%
10. CCOc1ccccc1NC(=O)C(c1ccccc1)N1Cc2ccccc2C1=O (configuration not stated)  96%
11. CCOc1ccccc1CNC(=O)C1CCN(S(=O)(=O)c2ccc3c(ccn3C)c2)CC1  96%
12. O=C(Nc1ccccc1F)NC1CCN(Cc2nnnn2Cc2ccc(F)cc2)CC1  96%
13. COc1ccc(-n2c(-c3cccc(F)c3)nc3c(cnn3-c3ccc(C)cc3)c2=O)cc1  96%
14. O=C(Nc1ccc(Cl)cc1Cl)c1cc(S(=O)(=O)NCc2ccc3c(c2)OCO3)ccc1F  94%
15. O=C(C1CCC1)N1CCc2cc(S(=O)(=O)NCc3ccc(F)cc3)ccc21  93%
16. CCOC(=O)c1c(NC(=O)CSc2cn(CCNC(=O)c3ccc(OCC)cc3)c3ccccc23)sc2c1CCCC2  93%
17. O=C(NCCCN1CCN(c2ccccc2F)CC1)C1COc2ccccc2C1 (configuration not stated)  92%
18. COc1ccc(C(=O)OCc2cc(=O)n3nc(C4CC4)sc3n2)cc1OC  91%
19. CC(=O)NC1(c2ccccc2)CCN(Cc2nnnn2C(C)(C)C)CC1  91%
20. Cc1ccc(-n2ncc3c(N(C)Cc4ccccc4)ncnc32)cc1  89%
21. Cc1ccc(C)c(N2CCN(C(=O)CCS(=O)(=O)c3ccc4c(c3)CC(=O)N4C)CC2)c1  89%
22. CCOC(=O)c1c(CN(C)C)oc2ccc(O)cc12  88%
23. CSc1cccc(NC(=O)C(c2ccccc2)N2Cc3ccccc3C2=O)c1 (configuration not stated)  88%
24. COc1cc(-c2nc3cc(Cl)ccc3o2)cc(OC)c1OC  87%
25. CCCCN(c1ccccc1)c1ncnc2c1cnn2-c1ccc(Cl)cc1  87%
26. Cc1ccc(-n2ncc3c(NCCc4ccccc4)ncnc32)cc1  87%
27. COCCCNc1ncnc2c1cnn2-c1ccc(F)cc1  86%
28. CCc1nc2c(cnn2-c2ccccc2)c(=O)n1-c1ccc(Br)cc1  86%
29. Cc1c(C(=O)N(Cc2ccccc2F)C2CCS(=O)(=O)C2)oc2ccccc12 (configuration not stated)  84%
30. COCCNC(=O)CSc1nc2cc3c(cc2c(=O)n1CCCC(=O)NCc1ccc(OC)cc1)OCO3  84%
31. CC(=O)c1ccc(NC(=O)CSc2nnc3ccc(-c4ccc(Cl)cc4)nn23)cc1  83%
32. COc1ccc(CCNc2ncnc3c2cnn3-c2ccc(C)cc2)cc1  81%
33. Cc1ccc(-n2c(-c3ccco3)nc3c(cnn3-c3ccc(C)cc3)c2=O)cc1  81%
34. CC(=O)N1CCCc2ccc(NS(=O)(=O)c3cccc(Cl)c3)cc21  80%
35. COc1ccc(-n2c(-c3ccccc3F)nc3c(cnn3-c3ccc(C)cc3)c2=O)cc1  80%
36. COc1ccc(OC)c(CCNC(=O)c2ccc3c(c2)c(C)c(C)n3Cc2ccccc2)c1  79%
37. CCN(Cc1ccccc1)c1ncnc2c1cnn2-c1ccc(F)cc1  79%
38. O=C(C1CCCN(S(=O)(=O)c2cccc3nsnc23)C1)N1CCN(c2ccccc2)CC1 (configuration not stated)  79%
39. COc1ccc(CCN2C(=O)CN=C2Nc2ccc(F)cc2)cc1OC  78%
40. Cc1ccc2oc(=O)c3cc(C(=O)Nc4ccc(C)c(F)c4)sc3c2c1  77%
41. Cc1ccc2oc(C(=O)N(Cc3cccc(F)c3)C3CCS(=O)(=O)C3)c(C)c2c1 (configuration not stated)  76%
42. C=CCn1c(C(C)NC(=O)c2ccccc2Cl)n[nH]c1=S (configuration not stated)  76%
43. COc1cccc(-n2c(-c3cccc(F)c3)nc3c(cnn3-c3ccc(C)cc3)c2=O)c1  76%
44. CN(C)c1ccc(NC(=O)CSC2=Nc3ccccc3C3=NC(CCC(=O)NCc4cccs4)C(=O)N23)cc1 (configuration not stated)  75%
45. COc1cccc(-n2c(-c3ccccc3F)nc3c(cnn3-c3ccc(C)cc3)c2=O)c1  75%
46. CCCCN(CCCC)c1ncnc2c1cnn2-c1cccc(C)c1  74%
47. O=C(Nc1ccccc1F)C(c1ccccc1)N1Cc2ccccc2C1=O (configuration not stated)  72%
48. Cc1ccc(NC(=O)[C@@H](c2ccccc2)N2Cc3ccccc3C2=O)cc1  71%
49. COc1ccc(Cl)cc1NC(=O)c1c(NCc2sccc2C)sc2c1CCCC2  71%
50. COc1cc(NC(=O)Cn2nc(Cc3cccnc3)c3ccccc3c2=O)cc(OC)c1OC  71%
51. CCOC(=O)c1sc2ccccc2c1S(=O)(=O)Nc1c(C)cccc1C  70%
52. CCOc1ccccc1NC(=O)Cn1c(=O)n(-c2ccc(Cl)cc2)c(=O)c2oc3ccccc3c21  69%
53. COc1cccc(CN(C(=O)c2oc3ccccc3c2C)C2CCS(=O)(=O)C2)c1 (configuration not stated)  69%
54. Cc1cccc(C)c1NC(=O)c1ccc2nc(CCc3ccccc3)oc2c1  69%
55. Cc1ccc2c(c1)-c1onc(C(=O)N(C)c3ccc(F)cc3)c1CO2  65%
56. COCCCN1C(=O)c2oc3ccccc3c(=O)c2C12C(=O)N(C)c1ccccc12 (configuration not stated)  64%
57. CCN1C(=O)C2(c3ccccc31)c1c(oc3ccc(F)cc3c1=O)C(=O)N2CCCOC (configuration not stated)  64%
58. Cc1c(C(=O)N(Cc2cccc(F)c2)C2CCS(=O)(=O)C2)oc2cc(Br)ccc12 (configuration not stated)  63%
59. O=C(Nc1cccc(F)c1F)C1CCN(c2ncccn2)CC1  62%
60. O=C(CSc1nc(-c2ccc(F)cc2)cc(C(F)(F)F)n1)NCc1ccccc1  62%
61. CN1C(=O)SC(N(CC(N)=O)c2ccccc2)C1=O (configuration not stated)  61%
62. CCCN1C(=O)C2(c3ccccc31)c1c(oc3ccc(C)cc3c1=O)C(=O)N2CCOC (configuration not stated)  60%
63. COc1ccc(-c2cc(C(F)(F)F)nc(SCC(=O)NCCc3ccccc3)n2)cc1OC  58%
64. Cc1ccc(Cl)cc1N1CCN(C(=O)Cn2nc(C)c3sc4ccccc4c3c2=O)CC1  57%
65. COc1cccc(CN(C(=O)c2oc3cc(C)ccc3c2C)C2CCS(=O)(=O)C2)c1 (configuration not stated)  57%
66. Cc1cc2oc3c(c(=O)c2cc1C)C1(C(=O)N(C)c2ccccc21)N(CCO)C3=O (configuration not stated)  55%
67. COc1ccccc1CNC(=O)CSc1nc(-c2ccc(OC)c(OC)c2)cc(C(F)(F)F)n1  55%
68. CCN(c1ccccc1)c1ncnc2c1cnn2-c1ccc(C)cc1C  55%
69. COc1cc(CN(C(=O)c2oc3ccccc3c2C)C2CCS(=O)(=O)C2)cc(OC)c1OC (configuration not stated)  55%
70. CCCCNC(=O)[C@@H](c1ccccc1)N1Cc2ccccc2C1=O  54%
71. COc1cccc(C(=O)COC(=O)c2cc(-c3cccs3)nc3ccccc23)c1  54%
72. Cc1nc(-n2nc(C)c(CCC(C)C)c2C)sc1C(=O)Nc1ccc(Br)cc1  50%
73. CCN1C(=O)C2(c3ccccc31)c1c(oc3ccc(C)cc3c1=O)C(=O)N2CCCOC(C)C (configuration not stated)  49%
74. CCCN1C(=O)C2(c3ccccc31)c1c(oc3ccccc3c1=O)C(=O)N2CCCOC(C)C (configuration not stated)  48%
75. CCc1nc2c(cnn2-c2ccc(C)cc2)c(=O)n1-c1ccc(C)cc1  47%
76. N#Cc1c[nH]n2c(NC3CCCC3)c(-c3cccc(Br)c3)nc12  45%
77. COc1ccc(-c2cc(C(F)(F)F)nc(SCC(=O)N(C)Cc3ccccc3)n2)cc1  44%

For CCCN1C(=O)C2(c3ccccc31)c1c(oc3cc(C)c(C)cc3c1=O)C(=O)N2CCCOC (configuration not stated), the survival was 55% (active).
For COCCN1C(=O)c2oc3ccc(C)cc3c(=O)c2C12C(=O)N(C)c1ccccc12 (configuration not stated), the survival was 45% (active).
Cc1ccc2oc3c(c(=O)c2c1)C1(C(=O)N(C)c2ccccc21)N(CCCO)C3=O (configuration not stated) was tested, and the survival was 51% (active).
For CCc1ccccc1NC(=O)[C@@H](c1ccccc1)N1Cc2ccccc2C1=O, the survival was 4% (active).
In the case of O=C(Nc1cccc(F)c1)[C@@H](c1ccccc1)N1Cc2ccccc2C1=O, the survival is reported as 46% (active).
CC(C)CCNC(=O)[C@@H](c1ccccc1)N1Cc2ccccc2C1=O was tested, and the survival was 12% (active).
For O=C(Nc1ccc(F)cc1)[C@@H](c1ccccc1)N1Cc2ccccc2C1=O, the survival was 38% (active).
For COc1ccc(-c2cc(C(F)(F)F)nc(SCC(=O)N(C)Cc3ccccc3)n2)cc1OC, the survival was 33% (active).
In the case of CN(Cc1ccccc1)C(=O)CSc1nc(-c2ccc(F)cc2)cc(C(F)(F)F)n1, the survival is reported as 31% (active).
For CCN(c1ccccc1)c1ncnc2c1cnn2-c1ccc(OC)cc1, the survival was 52% (active).
Cc1ccc(-n2ncc3c(N(CCO)Cc4ccccc4)ncnc32)cc1 was tested, and the survival was 8% (active).
In the case of COc1ccc(-n2ncc3c(NCCCOC(C)C)ncnc32)cc1, the survival is reported as 0% (active).
In the case of OCCN(CCO)c1ncnc2c1cnn2-c1ccc(F)cc1, the survival is reported as 6% (active).
For COc1cccc(CN(C(=O)c2oc3ccc(Br)cc3c2C)C2CCS(=O)(=O)C2)c1 (configuration not stated), the survival was 40% (active).
For Cc1ccc2c(C)c(C(=O)N(Cc3ccc(Cl)cc3)C3CCS(=O)(=O)C3)oc2c1 (configuration not stated), the survival was 34% (active).
With Cc1c(C(=O)N(Cc2ccc(N(C)C)cc2)C2CCS(=O)(=O)C2)oc2ccccc12 (configuration not stated) the survival was 42% (active).
In the case of Cc1ccc(-n2c(-c3cccc(C)c3)nc3c(cnn3-c3ccccc3)c2=O)cc1, the survival is reported as 19% (active).
In the case of Cc1ccc(-c2nc3c(cnn3-c3ccccc3)c(=O)n2-c2cccc(Cl)c2)cc1, the survival is reported as 33% (active).
For Cc1ccc(-n2c(-c3ccc(Br)cc3)nc3c(cnn3-c3ccccc3)c2=O)cc1, the survival was 39% (active).
Cc1ccc(-c2nc3c(cnn3-c3ccccc3)c(=O)n2-c2ccc(Cl)cc2)cc1 was tested, and the survival was 44% (active).
